Inconclusive results are not listed. Unmarked numbers belong to inactive results. The call rests on the fitted dose curve; in most records, active means well fitted activation curve with a large enough effect; inconclusive means small, poorly fitted or top-dose-only effect; inactive means flat fitted curve, though single readings scatter.
Assay: qHTS for Inhibitors of Cell Surface uPA Generation: FP59 Counterscreen for Cherry-picked Compounds; further: 0% is about no effect
Conditions: FP59 anthrax toxin cytotoxicity counterscreen, cells; series mostly up to 115 µM; activity (protection from FP59): at the top concentration

Structure (SMILES)	activity (protection from FP59) [%]
Cc1[nH]c2ccccc2c1C(=O)COC(=O)c1cccc(S(=O)(=O)N2CCCCC2)c1	0.844
O=C(NNC(=O)c1cccnc1)c1ccncc1	-1.3
C[C@@H]1O[C@@H](O[C@@H]2C(=O)c3c(O)cc(O)cc3O[C@H]2c2ccc(O)c(O)c2)[C@H](O)[C@H](O)[C@H]1O	-1.41
COc1ccc(Cl)cc1NC(=O)CSc1nc(=O)n(CCN(C)C)c2c1CCCC2	-1.62
CC1=CC(C)C(C[N+]2(C)CCCCC2)C(C)C1 (centres undefined)	-1.54
Cc1ccnc(NS(=O)(=O)c2ccc(NC(=O)C3C4C=CC(C4)C3C(=O)O)cc2)n1 (centres undefined)	-0.562
Cc1cc(C)n(-c2cc(C(=O)O)cc(C(=O)O)c2)n1	-1.29
O=C(NCCCn1cccn1)C1CCC(=O)N(Cc2ccccc2F)C1 (centres undefined)	-1.39
CNS(=O)(=O)c1cc(-c2nnc(Nc3ccc(CC(N)=O)cc3)c3ccccc23)ccc1C	-0.159
Cn1c(=O)c2c(ncn2CCO)n(C)c1=O	-0.875
Cc1ccccc1OCCC(=O)NNC(=O)c1ccccc1F	-1.31
Cc1cc(C)cc(NC(=O)Cc2ccc(NC3=NC4CS(=O)(=O)CC4S3)cc2)c1 (centres undefined)	-1.22
O=C(COc1ccc(C(=S)N2CCOCC2)cc1)N1CCOCC1	-1.21
COC(=O)c1ccc(N2CCN(c3ccccc3)CC2)c(NC(=O)C2CC2)c1	-1.64
Cc1cccc(-c2nc(CS(=O)CC(=O)NCc3cccs3)c(C)o2)c1 (centres undefined)	-1.04
Cc1c([N+](=O)[O-])c2ccc(O)cc2n1-c1ccccc1	-1.23
Cc1ccnc(NC(=O)CCNS(=O)(=O)c2ccc(C)c(C)c2)c1	-1.33
O=C(c1cc(COc2ccc(F)cc2Cl)on1)N1CCCCCC1	-0.0358
O=C(Nc1cccc(NC(=O)c2ccc(F)cc2)c1)c1ccc(F)cc1	-1.25
CC1(CC(=O)N/N=C/c2cc(Br)c(O)cc2O)OCCO1	1.07

Structure (SMILES)	activity (protection from FP59) [%]
Cc1cccc(NC(=O)c2cc3c(=O)n4ccccc4nc3s2)c1	-1.34
COc1ccc(C2=NOC(CNC(N)=S)C2)cc1 (centres undefined)	-1.38
CCOc1ccccc1C(=O)NC1CCN(CC(=O)Nc2cc(OC)ccc2OC)CC1	-0.0735
O=C(CN1CCOC1=O)N1CCCC(Nc2ccc(F)c(F)c2)C1 (centres undefined)	-1.34
COc1ccc2nc(C)cc(Nc3ccccc3O)c2c1	-1.53
COC(=O)c1ccccc1NC(=O)Nc1nnc(N2CCCCC2C)s1 (centres undefined)	12.4
O=[N+]([O-])c1ccccc1C=NNC(=S)NN=Cc1ccccc1[N+](=O)[O-]	-0.537
CC(C)Cn1cnc2c(N)nc3ccccc3c21	-0.237
Cc1nn(C)c(C)c1S(=O)(=O)N1CCC(C(=O)NC2CCCCCC2)CC1	-1.25
CCNC(=S)NNC(=O)C(c1ccccc1)c1ccccc1	-1.4
O=S(=O)(c1ccc2nc(N3CCN(c4ccccc4)CC3)ccc2c1)N1CCCCC1	-1.27
COc1cc(CCC(=O)OCC(=O)NCc2ccccc2)cc(OC)c1OC	0.669
COc1cc(/C=N/NC(=O)c2ccncc2)ccc1O	-1.39
CCCCNC(=O)C1CCN(S(=O)(=O)c2c(C)noc2/C=C\c2ccc(OC)cc2)CC1	-1.02
COc1cc2cc(CN(CCN3CCOCC3)C(=O)Nc3ccc(F)cc3)c(=O)[nH]c2cc1OC	-1.42
CC1(C)Oc2ccc3ccc(=O)oc3c2[C@@H](O)[C@H]1O	-1.51
COc1ccc(OC)c(NC(=O)C2CCCN2C(=O)C2CCC(C)CC2)c1 (centres undefined)	-1.26
C[C@@H](C(=O)Nc1ccc2ccccc2c1)[C@@H]1C[C@@]1(C)[C@@H](NC(=O)c1cccnc1)c1ccccc1	8.6
COc1cc(C(=O)N/N=C(\Cc2ncc[nH]2)c2ccccc2)cc(OC)c1OC	-0.278
